According to ChEMBL document CHEMBL3988442, “University of Dundee, Small-Polar-MMV Screening Library” (2021):
The whole screen tested about 48,000 compounds, of which about 13,000 (27%) showed an effect of 50% or more. Some of the results follow.

test system: Wolbachia pipientis; test: Anti-Wolbachia Cell-Based Screen; format: functional; parameters: scale not given: in the data most compounds retested in dose-response had high values; conditions: 5 µM

Compound	Percent Effect
COc1ccc(CNCc2ccc(N3CCCCC3)nc2)cc1OC	5.038%
Cc1cc(NC(=O)NCC(C)N2CCOCC2)n(C)n1 (centres undefined)	113%
CC(=O)NCc1ccc(C(=O)N2CCCCC2Cn2cccn2)o1 (centres undefined)	-0.4212%
NC(=O)NC(=O)CCSc1ccccc1Cl	-10.1%
Cn1cnc2c1CCN(CC(=O)NC1CCCCNC1=O)C2 (centres undefined)	2.624%
COCCN(C)C[C@@H]1CN(C(=O)c2ccc(C)cc2)C[C@@H]1CO	166.3%
COCCOCC(=O)N1CCC(O)(c2ccc3nc(C)ccc3c2)CC1	1.515%
CC1CCc2nc(O)c(C(=O)NCc3ccccn3)cc2C1 (centres undefined)	0.7211%
O=C1N(CC2CC2)C(c2c[nH]nc2-c2cccnc2)NC12CCCC2 (centres undefined)	1.582%
CN1CCc2nc(C3CCCN(S(=O)(=O)N4CCCC4)C3)ncc2C1 (centres undefined)	92.03%
CN(C)CCO[C@H]1CN(C(=O)c2ccc3c(c2)OCO3)[C@@H]2COC[C@H]12	-7.678%
O=S1(=O)C[C@@H]2[C@H](C1)N(Cc1ncc[nH]1)CCN2CC1CC1	-14.64%
CN1C(=O)CCC12CCCN(C(=O)c1ccncc1F)C2.O=C(O)C(F)(F)F (centres undefined)	113.9%
COc1ccc(OC)c(C2CCN(C(=O)C3CCOCC3)C2)c1 (centres undefined)	3.237%
c1cc2c(cc1C1CCCN1Cc1nnnn1C1CC1)OCCO2 (centres undefined)	-7.859%
Cn1ccnc1C(=O)N[C@@H]1CN(Cc2ccoc2)[C@@H]2CCCO[C@@H]21.O=C(O)C(F)(F)F	105.8%
Cc1cccc(COC[C@@]23CCC[C@@H]2CN(C(=O)Cc2ccco2)C3)n1	13.36%
COC(C)c1cccc(NCc2cccc(O)c2)c1 (centres undefined)	1.439%
O=S(=O)(NCCCN1CCCC1)c1cc(F)cc(F)c1	-0.6955%
COCC1COCCC12CCN(S(=O)(=O)c1ccc(C)cc1)CC2 (centres undefined)	101.4%
CS(=O)(=O)C1=C(O)C(=O)N(c2ccccc2)C1c1ccccc1 (centres undefined)	110.5%
O=C(C1CCCO1)N1CCCn2c(nnc2Cn2cccc2)C1 (centres undefined)	-19.79%

Compound	Percent Effect
O=C(O)C(F)(F)F.O=C(O)c1cc2c(nc1-c1ccsc1)CCN(C(=O)C1CC1)CC2	-4.061%
COCC(=O)N1C[C@H]2CCCC(OCc3cccnc3)[C@H]2C1.O=C(O)C(F)(F)F (some centres undefined)	-11.84%
c1ccc(Cc2nnc([C@H]3CCN(C4CCCCC4)C3)o2)cc1	3.661%
CS(=O)(=O)CCCNC(=O)Nc1sc2ccccc2c1Cl	-10.11%
O=C(CC1CCCO1)NCc1ccccc1Cn1cncn1 (centres undefined)	0.9316%
CC(C)n1ccnc1CN1C(=O)OC[C@@H]1c1ccccc1	11.77%
COCCOc1ccc(NC(=O)C2CC(=O)N(C3CC3)C2)cn1 (centres undefined)	124.3%
CC(C)Oc1cc(N2CC[C@@H](N3CCOCC3)[C@H](O)C2)nc(N)n1	-17.76%
Cc1cccc(CS(=O)(=O)Cc2ccn(C)c(=O)c2)c1	-8.677%
CC(=O)N1CCN(CCNS(=O)(=O)c2cc(F)cc(F)c2)CC1	102.1%
COC1CN(C(=O)NC2CCCC2)CCC(=O)N(C)c2ccccc21 (centres undefined)	116.2%
COc1ccsc1C(=O)N1CCCC1c1c(C)nn(C)c1OC (centres undefined)	-20.58%
CS(=O)(=O)NC[C@]12COC[C@H]1CN(C(=O)c1ccncn1)C2	0.7032%
CCN1CCCC1CNCc1cc2cc3c(cc2[nH]c1=O)OCCO3 (centres undefined)	90.42%
CCc1ccc(CN2CCN(CCOC)[C@@H]3CS(=O)(=O)C[C@@H]32)cc1	-8.66%
CCN(Cc1noc(CC(C)C)n1)Cc1ncccc1C(=O)O	0.41%
O=C1CN(C(=O)c2ccc(F)cc2)CC(O)CN1Cc1cccs1 (centres undefined)	106.9%
CCc1nc(C2CCCN2C(=O)c2ccoc2C)no1 (centres undefined)	-2.017%
O[C@H]1[C@H](NCCc2ccccn2)c2ccccc2C12CCNCC2	4.411%
O=C(O)C1(Oc2ccc3c(c2)OCO3)CCN(C2CCOCC2)CC1	140.6%
Cc1ccc(CN2CCC3(CC2)CN(c2ccccc2)C(=O)CO3)o1.O=C(O)C(F)(F)F	119.8%
CC(C)(C)OC(=O)N1CCCN1C(=O)c1cccc(F)c1F	-1.297%

Compound	Percent Effect
CN(C)c1ncc(-c2cc(C(=O)NCCO)n(CC3CC3)c2)cn1.O=C(O)C(F)(F)F	116.5%
COc1ccc(CN2C[C@H]3CC[C@](O)(c4ccc(C)cn4)[C@H]3C2)c(F)c1.O=C(O)CC(O)(CC(=O)O)C(=O)O	-13.42%
Cc1noc([C@@H]2C[C@@H]3CCN(CC4CC4)C[C@H]3O2)n1.O=C(O)C(F)(F)F	-0.5641%
Cc1cnc(N2C[C@H]3CN(Cc4csc(C)n4)C(=O)[C@H]3C2)nc1.O=C(O)C(F)(F)F	-0.6865%
CNc1cccc(C2CCCN(C(=O)c3cnccn3)C2)n1 (centres undefined)	101.6%
Cl.Cn1ccnc1N1CCN(C(=O)Cc2ccc(Cl)cc2)CC1	89.82%
O=C(NCC1(C(=O)O)CCC1)c1nnn(-c2ccc(F)cc2)c1C1CC1	4.547%
O=c1[nH]c(-c2ccccc2F)nc2c1CCNC2	-26.1%
CC(C)C(=O)N1CCN(CC(O)c2cc(Cl)ccc2Cl)CC1 (centres undefined)	10.47%
CC1c2ncc(Cn3cccn3)n2CCN1Cc1ccccn1.O=C(O)C(F)(F)F.O=C(O)C(F)(F)F (centres undefined)	102.5%
COc1cccc(/C=C/CCN2CCN(S(C)(=O)=O)CC2)c1	-6.634%
O=C1CCC2(CCCN(C(=O)c3cccs3)C2)N1 (centres undefined)	-85.27%
Cn1cc(C(=O)N2CCO[C@@H]3CN(C4CCC4)C[C@@H]3C2)cn1	99.44%
CCOCc1nn(CC2CC2)c2c1CN(C(=O)c1ccno1)CC2	13.02%
N#Cc1ccccc1CN1C[C@@H]2CC[C@H](C1)N(CC1CCC1)C2=O	-9.781%
Cc1cccc(N2CCOCC3(C2)CN(c2cncnc2)C(=O)CO3)n1 (centres undefined)	105.8%
Cc1c(C(C)NC2CCCC2)cnn1-c1ccc(F)cc1F (centres undefined)	1.139%
O=S(=O)(Cc1cccc2cccnc12)NC(CO)c1ccco1 (centres undefined)	-8.128%
Cc1ncsc1-c1nnc(C2CCN(CC3CCCCC3)CC2)o1	-4.118%
Cc1c(Cl)cccc1S(=O)(=O)NCC(O)c1cccn1C (centres undefined)	9.208%
CCOC(C)C(=O)NCc1ccc(N(C)C)cc1 (centres undefined)	106.9%
CCCS(=O)(=O)N1CCOCC2(CCN(c3ccccn3)C2)C1.O=C(O)C(F)(F)F (centres undefined)	-9.194%

Compound	Percent Effect
Cc1cc(NC(=O)Cn2cnc(-c3cccs3)cc2=O)sn1	24.65%
CN1C[C@@H](C(=O)NC2CCCC2)[C@@]2(COc3ccc(F)cc3C2=O)C1	83.49%
CC(=O)N1CCCC(C(=O)NCc2noc(Cc3ccccc3)n2)C1 (centres undefined)	10.7%
CC(C)Cc1cc(C(=O)N2CCCN(c3cccnn3)CC2)[nH]n1	-1.538%
COCCN1C(=O)CC[C@]12CC[C@@H](NCc1ccc(OC)cc1)CC2	-14.96%
CN1CCC(O)(CNCc2ccc(F)c(C(F)(F)F)c2)CC1	-14.25%
O=C(c1ccc[nH]1)N1C[C@H]2CC[C@@H]1CN(c1ncccn1)C2	-10.43%
CNCc1cn(C2CCN(CCC(C)c3ccccc3)CC2)nn1 (centres undefined)	95.9%
Cc1ccc(S(=O)(=O)Nc2ccc(=O)n(C)c2)cc1	-12.63%
O=C(Nc1ccc(F)cc1)N1C[C@H]2C[C@H](C(=O)N3CCCC3)[C@@H](C1)O2	125.2%
O=C(C[S+]([O-])Cc1csc(C2CCCC2)n1)Nc1ccccc1 (centres undefined)	0.09199%
Cc1cc(NC(=O)CNc2cccc(C(=O)N3CCCC(O)C3)c2)no1 (centres undefined)	-4.959%
O=C(CCn1cccc1)N1CCc2[nH]nc(COc3ccccc3)c2C1	87.66%
CC(=O)Nc1nc(CN2CCCC2Cn2cc(C)cn2)cs1 (centres undefined)	-0.668%
N#Cc1cccc(CNc2cc(CO)ccc2Cl)c1	-41.9%
O=C(c1cnn2c1OCCC2)N1CCN(C/C=C/c2ccccc2)CC1	8.023%
Cc1ccc(Cl)cc1N1CCC(CNC(=O)CC(F)(F)F)C1 (centres undefined)	-9.569%
COCCNC(=O)c1cc(S(=O)(=O)N2CCCCCC2)cs1	97.81%
Cc1noc(NCc2ccc(F)cc2F)n1	23.53%
O=C(CCn1cccn1)N1CCN(CC(F)F)CC1	6.604%
CCOc1ncccc1NC(=O)N1CCCC1c1cc(C)no1 (centres undefined)	4.545%
O=C(CSc1ccc2c(c1)OCCO2)NS(=O)(=O)c1ccccc1F	11.66%

Compound	Percent Effect
FC(F)(F)c1cc(C2CCCN(Cc3cccnc3)C2)n[nH]1 (centres undefined)	5.486%
CN1CCc2cc(C(=O)N(C)C)c(NCC3CC3)nc2CC1.O=C(O)C(F)(F)F.O=C(O)C(F)(F)F	92.24%
Cn1cc2c(n1)C(CNCC1CCOCC1)OCC2.O=C(O)C(F)(F)F.O=C(O)C(F)(F)F (centres undefined)	10.93%
Cc1nc(C(=O)N2CC(C)Sc3ccccc32)cs1 (centres undefined)	-0.9397%
CC(C)CCc1noc(CN2CCCC(CNS(N)(=O)=O)C2)n1 (centres undefined)	-3.11%
O=C(CC1CC1)NCc1cc(=O)n2c(n1)CN(Cc1ccoc1)CCC2	68.76%
Cc1ccc([C@@H]2CN(S(=O)(=O)N(C)C)C[C@H]2N(C)C)cc1	0.6697%
COc1cccc(Cl)c1C(C(=O)O)N(C)Cc1nnc(C)o1 (centres undefined)	7.233%
CCCN(Cc1cccnc1)C(=O)C1CCS(=O)(=O)CC1	-18.37%
Cc1nsc(N2CCCN(c3nc(C4CC4)ns3)CC2)n1	3.492%
CC(C)CC(C#N)NC(=O)c1ccc(Oc2cccnc2)cc1 (centres undefined)	0.407%
Cc1cc(CN(Cc2cccs2)CC2CCCO2)no1 (centres undefined)	-7.251%
Cc1ccoc1C(=O)N1CCNCC1C(=O)NCc1ccncc1 (centres undefined)	-11.73%
COc1cc(C(C)=O)ccc1SCC(=O)Nc1ccc(C)cn1	-18.24%
CCN1CC(COC(C)(C)C)Oc2ccncc2S1(=O)=O (centres undefined)	103.5%
COCCCNC(=O)C1CN(C(=O)c2cnccn2)C1	10.57%
CN1CCC(Cc2nc(-c3cnccn3)n(Cc3ccccc3)n2)CC1	21.66%
CCn1cc(S(=O)(=O)N2CCC(C3CCCCN(C)C3=O)CC2)c(C)n1 (centres undefined)	91.1%
O=C(CC1CCc2ccccc21)NCCSc1ccccn1 (centres undefined)	-6.128%
C=C(Cl)CN1CCC(C(=O)c2cc(F)ccc2F)CC1	-0.07038%
CC1CN(C(=O)CN(Cc2ccco2)C2CC2)CCO1 (centres undefined)	-3.205%
